Results filed as inconclusive are left out. Active and inactive are the calls of the source. Calls come from the whole dose curve; as a rule, active = well fitted cell-killing curve with a large enough effect in the repeat runs; inconclusive = weak or mixed curves, or effect the other way; inactive = no such curve, though single readings can be large or run the other way.

This assay is described as follows: qHTS assay to identify small molecule agonists of the farnesoid-X-receptor (FXR) signaling pathway - cell viability counter screen (AID 743218). Note: nearly all actives have a fitted effect of over 45% in size. To be noted: FXR-bla HEK293T viability, CellTiter-Glo luminescence, 16 h; series mostly up to 62.6 µM. From the text: U.S. Tox21 Program National Center for Advancing Translational Sciences [NCATS] NIH Chemical Genomics Center [NCGC] U.S. Environmental Protection Agency [EPA] National Institutes of Environmental Health Sciences [NIEHS] National Toxicology Program [NTP] U.S. Food and Drug Administration [FDA] Tox21 Assay Overview: The farnesoid-X-receptor (FXR), a nuclear hormone receptor, is highly expressed in liver, intestine, kidney and adrenal cortex. Natural ligands of FXR are the bile acids (Cholic acid, Chenodeoxy cholic acid etc). FXR is an important regulator of diverse metabolic pathways, including the bile acid homeostasis, lipid and glucose metabolisms. FXR regulates the expression of target genes by binding either as a monomer or as a heterodimer with the retinoid X receptor (RXR). Numerous studies have reported that FXR exerts protective function during cholestasis, diabetes, liver regeneration, and cancer. To identify compounds that activate FXR signaling, GeneBLAzer FXR-UAS-bla HEK 293T cell line (Invitrogen, Carlsbad, CA) containing a beta-lactamase reporter gene under the control of a UAS response element was used to screen the Tox21 10K compound library. The cytotoxicity of the Tox21 compound library against the FXR-bla cell line was tested in parallel by measuring the cell viability using CellTiter-Glo assay in the same wells.
Tox21 Assay Protocol Summary: FXR-bla cells were dispensed at 5000 cells/5uL/well in 1536-well black wall/clear bottom plates using a Multidrop Combi (Thermo Fisher Scientific, Waltham, MA) dispenser. After the assay plates were incubated at 37 C and 5% CO2 for 5 h, 23 nL of compounds dissolved in DMSO, positive controls or DMSO only was transferred to the assay plate by a Pintool station (Kalypsys, San Diego, CA). The assay plates were incubated at 37C for 16 h. After 1 uL of LiveBLAzerTM B/G FRET substrate was added using a Bioraptr Flying Reagent Dispenser (FRD) workstation (Beckman Coulter, Indianapolis, IN), the plates were incubated at room temperature for 2 h, and fluorescence intensity was measured by an Envision plate reader (PerkinElmer, Shelton, CT). For cell viability readout that measures cytotoxicity, 4uL/well of CellTiter-Glo reagent was added into the assay plates using a Bioraptr FRD. After 30 min incubation at room temperature, the luminescence intensity in the plates was measured using a ViewLux plate reader (PerkinElmer).
Background: In qHTS, concentration-response curves come from the screen itself.
On to `CC(C)CC(O)Cc1ccccc1` (stereo not given), for which the result was inactive.

In the case of `C=CC(C)(CCC=C(C)C)OC(=O)C(C)C` (stereo not given), the result was inactive.

Consider `CC(=O)c1c(C)cc(C(C)(C)C)cc1C`, for which the result was inactive.

As for `O=C1c2ccccc2C(=O)N1CO`, the compound was classed as inactive.

In the case of `CC(=O)Nc1ccc(S(=O)(=O)Nc2cc(C)on2)cc1`, the compound was called inactive.

`COc1ccccc1N1CCN(CC(O)COc2cc(OC)c(OC)c(OC)c2)CC1` (stereo not given): the outcome was inactive.

`CCN1CCN(C(=O)N[C@@H](C(=O)N[C@@H]2C(=O)N3C(C(=O)O)=C(CSc4nnnn4C)CS[C@H]23)c2ccc(O)cc2)C(=O)C1=O`: the compound was called inactive.

For `COc1cc(S(N)(=O)=O)cc(C(=O)O)c1OC`, the outcome was inactive.

For the compound `CC(=O)c1ccc(O)c(C(N)=O)c1`, the outcome was inactive.

Consider `CCCc1ccc(O)c(OC)c1`, for which the compound was called inactive.

Take `CC(C)OC(=O)C(C(=O)OC(C)C)=C1SC=CS1`: the outcome was inactive.

Turning to `NNC(=O)CCCCC(=O)NN`, the call was inactive.

Turning to `CCOC(=O)COc1ccc2c(C)c(CCN(CC)CC)c(=O)oc2c1Cl`, the compound was classed as inactive.

On to `CCCCC(CC)COC(=O)CC#N` (stereo not given), for which the result was inactive.

With `COC(C)(C)CC(C)=O`, the outcome was inactive.

In the case of `CCCCc1ccc(Cl)cc1`, the call was inactive.

As to `CC(C)C[P+](C)(CC(C)C)CC(C)C`, the result was inactive.

With `Cc1ccc2cccnc2c1`, the compound was classed as inactive.

Regarding `C[Si](C)(C)O[Si](O)(O)O`, the result was inactive.

With `CC(=O)O[C@@H]1CC2C3CCc4cc(OC(=O)c5ccccc5)ccc4C3CCC2(C)[C@H]1OC(C)=O` (stereo not given in full), the compound was classed as inactive.

Consider `CC(O)C(CO)C(C)O` (stereo not given), for which the call was inactive.

On to `CCOC(=O)CN1CCCC1=O`, for which the result was inactive.

With `Nc1cc(S(=O)(=O)O)ccc1O`, the compound was classed as inactive.

Take `Cc1cc2c(cc1CC(=O)c1sccc1S(=O)(=O)Nc1onc(C)c1Cl)OCO2`: the outcome was inactive.

`CN1CCN(C(=O)C2CCCCC2)CC1`: the compound was classed as inactive.

Consider `C/C=C(\C)C=O`, for which the compound was called inactive.

For `CCCCCCCC(=O)N(C)C`, the outcome was inactive.

Turning to `CC(C)(C)OC(=O)c1ccccc1C(=O)O`, the call was inactive.

Consider `O=C(O)Cc1ccccc1Oc1ccc(Cl)cc1Cl`, for which the result was inactive.

On to `O=C1Nc2ccccc2C1=O`, for which the compound was classed as inactive.

`O=C(O)CCCCCCCCCC(=O)O`: the compound was called inactive.

On to `CCO[Si](CC(C)C)(OCC)OCC`, for which the result was inactive.

On to `CCc1ccc(CC)cc1`, for which the call was inactive.

On to `C=C(C)C(=O)OCCCC`, for which the compound was called inactive.

As to `CC(C)(C)NCC(O)COc1cccc2c1CCC(=O)N2` (stereo not given), the result was inactive.

In the case of `CCCCCCCCOCCC#N`, the outcome was inactive.

As to `Cc1ccc(S(=O)(=O)NC(=O)NN2CC3CCCC3C2)cc1` (stereo not given), the result was inactive.

`Nc1nc(Cl)cc(Cl)n1`: the result was inactive.

With `CN(C)CCC[C@@]1(c2ccc(F)cc2)OCc2cc(C#N)ccc21`, the call was inactive.

With `CN(C)c1ccncc1`, the call was inactive.

The record behind these values is PubChem BioAssay (Tox21).
